Measurements as given in PubChem BioAssay (NCATS).
Inconclusive results are not listed. Active and inactive are the calls of the source. Calls come from the whole dose curve; as a rule, active = well fitted activation curve with a large enough effect; inconclusive = small, poorly fitted or top-dose-only effect; inactive = no such curve, though single readings can be large or run the other way.

The molecules below were run against Cellular tumor antigen p53 (Homo sapiens) (UniProt P04637) (assay: Primary qHTS for small molecule compounds that upregulate eGFP-tagged delta133p53alpha (in N-terminal) cells. (AID 2060322; note: nearly all actives have a fitted effect of over 75% in size;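 for activation: cells pre-induced with doxycycline then dosed without doxycycline; series mostly up to about 56 µM; 0% = DMSO vehicle and 100% = reference activator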)). Conditions: NCI-H358 eGFP-delta133p53alpha fluorescence, 24 h; activation: hits give high values.
Method in brief: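 NCI-H358 cells pre-induced 24 h with 10 ng/ml doxycycline for eGFP-delta133p53alpha, plated dox-free and exposed 24 h at 37C to titrated compounds. Fixed, Hoechst-stained; gated GFP peak intensity by laser scanning cytometry, normalized to DMSO (0%) and 57.5 uM 5-azacytidine (100%).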
Potency is the fitted concentration of half-maximal effect.

Cellular tumor antigen p53 (Homo sapiens), sequence (P04637 whole entry, looked up): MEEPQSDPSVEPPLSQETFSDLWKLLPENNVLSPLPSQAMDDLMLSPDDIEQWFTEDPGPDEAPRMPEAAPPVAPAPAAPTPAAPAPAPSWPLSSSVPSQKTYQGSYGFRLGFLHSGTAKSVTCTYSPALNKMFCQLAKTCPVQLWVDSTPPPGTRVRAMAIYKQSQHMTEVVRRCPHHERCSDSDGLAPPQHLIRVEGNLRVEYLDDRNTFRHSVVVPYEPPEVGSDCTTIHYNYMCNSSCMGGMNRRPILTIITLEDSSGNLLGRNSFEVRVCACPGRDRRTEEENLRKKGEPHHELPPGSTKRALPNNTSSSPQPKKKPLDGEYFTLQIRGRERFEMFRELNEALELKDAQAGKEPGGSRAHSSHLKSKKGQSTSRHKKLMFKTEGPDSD

Row | Structure (SMILES) | activation | Potency
1 | CC(C(=O)O)c1ccc(C(=O)c2ccccc2)s1 (configuration not stated) | 0% (inactive) | 
2 | O=C(N/N=C/c1ccc([N+](=O)[O-])o1)c1ccc(O)cc1 | 24.3% (inactive) | 
3 | CN1CCC[C@H]1CCO[C@](C)(c1ccccc1)c1ccc(Cl)cc1 | 16.8% (inactive) | 
4 | Nc1ccc(C(=O)NCC(=O)O)cc1 | -8.47% (inactive) | 
5 | COc1cc(N)c(Cl)cc1C(=O)NC1CCN(Cc2ccccc2)CC1 | 17.6% (inactive) | 
6 | NS(=O)(=O)c1cc(-c2nn[nH]n2)c(NCc2cccs2)cc1Cl | 5.02% (inactive) | 
7 | CN(C(=O)C(Cl)Cl)c1ccc(OC(=O)c2ccco2)cc1 | 5.02% (inactive) | 
8 | O=C(N/N=C/c1ccccc1O)c1ccncc1 | -12.6% (inactive) | 
9 | Clc1ccc(-c2nc3sccn3c2C=NOCc2ccc(Cl)c(Cl)c2)cc1 | -15.4% (inactive) | 
10 | Cc1nc(N)nc(N)c1-c1ccc(Cl)c(Cl)c1 | 2.82% (inactive) | 
11 | O=C(NNC(=O)c1ccc(CNS(=O)(=O)c2ccc(F)c(Cl)c2)cc1)c1ccccc1 | 15.5% (inactive) | 
12 | CCCCC(CC)COC(=O)c1ccccc1C(=O)O (configuration not stated) | -12.6% (inactive) | 
13 | CCN1CCCC1=O | 10.7% (inactive) | 
14 | COc1cc(OC)nc(O[C@H](C(=O)O)C(OC)(c2ccccc2)c2ccccc2)n1 | -22% (inactive) | 
15 | C[C@@H]1CC[C@@]2(OC1)O[C@H]1C[C@H]3[C@@H]4CC[C@H]5C[C@@H](O)CC[C@]5(C)[C@H]4CC(=O)[C@]3(C)[C@H]1[C@@H]2C | -17.6% (inactive) | 
16 | Cc1ncc(CO)c(C=O)c1O | -3.35% (inactive) | 
17 | CC(C)=CCC/C(C)=C/CC/C(C)=C/CCC(=O)OC/C=C(\C)CCC=C(C)C | 0.565% (inactive) | 
18 | Nc1ccc(C(=O)Oc2ccccc2)c(O)c1 | -3.35% (inactive) | 
19 | CC(=O)N1C[C@H](O)C[C@H]1C(=O)O | 14.2% (inactive) | 
20 | CC(=O)ON=C1C(c2c(O)[nH]c3cc(Br)ccc23)=Nc2ccccc21 | 53.3% (inactive) | 
21 | CCOC(=O)c1ccc(N)cc1 | 8.37% (inactive) | 
22 | CN(C)CCc1c[nH]c2ccc(Cn3cncn3)cc12 |  | 21.7 µM (active)
